# Assay outcomes (PubChem)
# TEAD-YAP block – TEAD-YAP interaction inhibition; HEK-TIYL cells, TEAD-Gal4/YAP UAS-luciferase luminescence; inhibition, % at 9.12 µM; 1.4% of 640,000 active; in the data active = inhibition above about 32%;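 also: 0% = median of test compound wells and 100% = reference inhibitor wells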
# MITF primary – blocks human microphthalmia-associated transcription factor. AlphaScreen MITF homodimerization, bead proximity signal. inhibition, % at 2.6 µM. O75030. AID 1259374. 0.91% of 650,000 active; in the data active = inhibition above about 50%;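 also: 0% = vehicle wells with protein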
# FBW7 act – human FBW7 E3 ligase activation, primary screen; Q969H0; AlphaScreen FBW7–phospho-cyclin E peptide binding, activator screen; normalized activity (activation), % at 26.1 µM; 0.13% of 650,000 active; AID 1259310; in the data active = normalized activity above about 1.9%;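 also: purified mutant Fbw7 with reduced substrate affinity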
# GPR151 activ – activates the human receptor GPR151; 1% of 650,000 active; PathHunter beta-arrestin GPR151 cells, luminescence; Q8TDV0; activation, % at 11.2 µM; in the data active = activation above about 4.9%;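 also: 0% = median of compound wells and 100% = cells with positive control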
# GPR151 confirm – confirmation of human GPR151 activators | shares compounds with GPR151 activ | GPR151 PathHunter beta-arrestin cells, luminescence, 90 min; % of EA-reagent control over plate median | activation, % at 11.2 µM | 6,700 tested, under 10 active | AID 1508609;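 active = mean percent activation across replicates above the confirmation screen cutoff of 4.91%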
# GPR119 ag – activates human GPR119 in a GPR151 counter-screen; shares compounds with GPR151 activ; activation, % at 11.2 µM; GPR119 PathHunter beta-arrestin cells, luminescence, 90 min; 0 = compound-well median, 100 = enzyme-acceptor control; 0.3% of 6,700 active;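 active = mean percent activation in the counterscreen above 29.09%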;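 also: counterscreen on off-target GPR119 to flag nonselective hits from the GPR151 activator screen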
# Target sequence (Q8TDV5 whole entry, looked up): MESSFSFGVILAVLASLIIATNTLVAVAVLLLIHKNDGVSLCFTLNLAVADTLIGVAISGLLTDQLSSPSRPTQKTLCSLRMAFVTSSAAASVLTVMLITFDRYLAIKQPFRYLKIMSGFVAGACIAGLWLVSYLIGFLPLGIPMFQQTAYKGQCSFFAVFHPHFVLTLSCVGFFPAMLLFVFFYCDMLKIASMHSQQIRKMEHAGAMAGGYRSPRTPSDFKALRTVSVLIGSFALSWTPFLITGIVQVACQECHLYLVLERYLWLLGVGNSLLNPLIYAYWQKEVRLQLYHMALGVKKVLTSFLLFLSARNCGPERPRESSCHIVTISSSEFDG
# Active calls of the source: *; x = no result shown; ! = a repeat was not active. Sampled rows, rich in hits. Any-hit rate of the full collection: about 3.4%.
SMILES,TEAD-YAP block,MITF primary,FBW7 act,GPR151 activ,GPR151 confirm,GPR119 ag
C=C[C@H]1CN2CC[C@H]1C[C@H]2[C@H](O)c1ccnc2ccccc12,20,-1,0,5.4*!,-1,3
CCOC(=O)C1=C(C)OC(N)=C(C#N)C12C(=O)N1c3c(cc(CC)cc32)C(C)CC1(C)C (stereo not drawn),4,11,0,9.0*,0,-8
N#Cc1ccc(NC(=O)COC(=O)CN2C(=O)c3ccccc3C2=O)cc1Cl,10,-6,0,2,x,x
COc1ccc(CN2CCN(c3ccc(F)cc3)CC2)c(OC)c1,1,23,0,-1,x,x
Cc1ccccc1OP(N)(=O)Oc1ccccc1C,-2,1,0,2,x,x
CCC(COC(=O)NC)NC(=O)Oc1ccccc1 (stereo not drawn),-1,-1,0,5.8*,0,1
COC(=O)c1ccc(CN2CCSC2=N)cc1,9,-6,0,-1,x,x
COc1cc(C=C(C#N)C#N)cc(O)c1O,1,8,0,-1,x,x
CCOc1ccccc1NC(=O)N1CCC2(CC1)OCCO2,8,11,0,13*,-1,-2
C[C@]12CC[C@@H](O)CC1CC[C@@H]1[C@@H]2CC[C@]2(C)C(=O)CC[C@@H]12 (stereo partly drawn),-9,-3,0,-1,x,x
CN1/C(=C/C=C2C(=O)NC(=S)NC2=O)C(C)(C)c2ccccc21,-4,8,1,0,x,x
O=c1c(-c2ccccc2)coc2c(CN3CCCCC3)c(O)ccc12,8,3,0,5.1*,-1,-8
CN1CCN(c2ccc(/C=N/n3cnnc3)cc2[N+](=O)[O-])CC1,3,22,0,-1,x,x
CN(C)c1ccc(NC(=O)CN2C3CCC2CC(O)(c2nccn2C)C3)cc1 (stereo not drawn),5,-3,0,-1,x,x
N#CC1=C(N)Oc2c(c(=O)oc3ccccc23)C1c1cc(Br)ccc1F (stereo not drawn),-4,0,0,2,x,x
CCOC(=O)C1=C(C)OC(N)=C(C(=O)OCC)C12C(=O)N(CC(N)=O)c1ccccc12 (stereo not drawn),11,2,0,9.6*,0,-5
Cc1cc2oc(=O)c3c(c2c(O)c1CN1CCN(C)CC1)CCCC3,6,-16,0,9.3*,0,8
N#Cc1c(Cl)c(Cl)nc(N2CCCNCC2)c1Cl,0,-5,0,6.1*,1,13
O=C(Cn1nc(-c2ccc(Cl)cc2)ccc1=O)N1CCC2(CC1)OCCO2,-8,5,0,-1,x,x
O=c1c2cc(Cl)ccc2nc(C[n+]2ccccc2)n1-c1ccc([N+](=O)[O-])cc1,-12,10,0,0,x,x
CCN(CC)C(C)C(=O)c1ccccc1 (stereo not drawn),-3,-6,0,0,x,x
COc1ccccc1N1CCN(Cc2ccccc2C)CC1,2,3,0,-1,x,x
CCCN1CCC[C@@H]2Cc3nc(N)ncc3C[C@H]21,-2,1,0,-1,x,x
COc1ccc(F)cc1C(=O)C1CCCN(CCO)C1 (stereo not drawn),-4,-5,0,8.3*,0,-12
CS(=O)(=O)c1ccc(N2CCNCC2)c(F)c1,-3,-7,0,4.9*,0,5
SMILES,TEAD-YAP block,MITF primary,FBW7 act,GPR151 activ,GPR151 confirm,GPR119 ag
O=c1c2ccccc2nc(/C=C/c2ccc3c(c2)OCO3)n1-c1ccccc1O,-6,11,0,8.9*,0,-5
C=CCc1cc(OC)c2c(c1OC)OCO2,2,5,0,11*,-1,-4
COc1ccc(C(=O)O)cc1OC,-8,-17,0,5.7*,0,6
O=C(O)CCn1cc(C=C2C(=O)NC(=O)NC2=O)c(-c2ccc(Br)cc2)n1,15,1,0,5.4*,3,-3
O[C@@H]1CCCC[C@H]1N1CCC(c2ccccc2)CC1,9,13,0,0,x,x
Cc1nc(SCc2ccccc2)[nH]c(=O)c1CC(=O)N1CCN(Cc2ccccc2)CC1,-1,6,0,6.2*,0,-7
CCN1CCN(Cc2cccc(Cl)c2Cl)CC1,1,51,-1,0,x,x
CCOC(=O)CCCn1c(C(=O)OCC)c(C=O)c2ccccc21,0,-11,0,6.3*,0,13
CCN(Cc1ccccc1)C(=O)C(Cl)(Cl)Cl,5,2,0,6.0*,-1,2
COc1cccc(OC)c1C1=NCC(=O)Nc2c1oc1ccc(Br)cc21,58*,5,0,5.7*,0,-4
NC(=O)c1ccc(N2CCNCC2)c([N+](=O)[O-])c1,12,11,0,0,x,x
COc1ccc(C(=O)C2CCCN(C)C2)c(OC)c1 (stereo not drawn),3,35,0,5.0*,0,-10
CC[n+]1c(/C=C/C=C2\N(C)c3ccccc3C2(C)C)n(-c2ccccc2)c2cc(Cl)ccc21,90*,-24,0,8.3*,3,20
CCCN(CCC)[C@@H]1CCc2c(F)ccc(O)c2C1,6,11,0,8.5*!,-1,-7
CCCN1CCC[C@@H]2Cc3[nH]ncc3C[C@H]21,-1,-1,0,7.8*!,1,-7
CN(C)C(=O)Nc1ccccc1OC(=O)N(C)C,-3,6,0,0,x,x
COc1cc(C2C([N+](=O)[O-])=C(N)Oc3c2c(=O)oc2ccccc32)ccc1O (stereo not drawn),26,3,0,5.7*,0,-4
O=[N+]([O-])c1ccc(N2CCNCC2)cc1NCCO,-25,3,0,0,x,x
CCN1C(=O)C2(Cc3ccccc3N3CCCC32)C(=O)N(CC)C1=S (stereo not drawn),-1,2,0,1,x,x
COc1cccc(/C=C/c2nc3ccccc3c(=O)n2-c2ccc(Br)c(C)c2)c1,10,-3,0,2,x,x
CN1CCN(Cc2ccccc2Br)CC1,0,50,0,5.1*,0,3
C[C@@H]1O[C@@H](O[C@H]2C[C@@H](O)[C@]3(CO)[C@H]4[C@H](O)C[C@]5(C)[C@@H](C6=CC(=O)OC6)CC[C@]5(O)[C@@H]4CC[C@]3(O)C2)[C@H](O)[C@H](O)[C@H]1O,103*,7,0,5.7*!,3,128*
O=C(CCCN1CCC2(CC1)C(=O)N(Cc1cccc(F)c1)CN2c1ccccc1)c1ccc(F)cc1,x,16,0,6.7*,0,1
Cc1ccc(/C=C2/C(=O)NC(=O)N(C)C2=O)cc1,-6,-1,0,0,x,x
SCCNCCc1c[nH]c2ccccc12,1,-6,1,0,x,x
